From PubChem BioAssay (EPA / NIEHS)
“And” between values parts separate entries of the source, which are not always exact repeats. Equal values may be shown once. Some compounds were tested as several samples or in several runs, with calls that do not always agree. The source made the active and inactive calls. Rule for the calls: active = hit-call score of the fitted dose curve at least 0.9, where 1 is the maximum; inactive = score below 0.9.

Key:
[1] = read-out: Monocyte Chemoattractant Protein-1 (MCP1), CCL2 (gene 6347); test: BSK_IMphg_MCP1: BioMAP Diversity Plus: IMphg Assay for Monocyte Chemoattractant Protein-1 (MCP1) Biomarker Activity (AID 2284253); conditions: primary human endothelial cells with macrophages
Summary of the method: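 ELISA readout of MCP-1 at 24 hours in IMphg co-cultures of venular endothelial cells and macrophages, normalised to DMSO; parallel cultures stained with sulforhodamine B for overt cytotoxicity.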

[2] = read-out: Interleukin-8 (IL8), CXCL8 (gene 3576); test: BSK_KF3CT_IL8: BioMAP Diversity Plus: KF3CT Assay for Interleukin-8 (IL8) Biomarker Activity (AID 2284254); conditions: primary human keratinocytes with fibroblasts
Summary of the method: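 IL-8 read-out: ELISA, 24 h post-dose, human skin primary co-culture (keratinocytes + foreskin fibroblasts). DMSO = baseline; positive-direction fit.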

[3] = read-out: Macrophage Inflammatory Protein-1 Alpha (MIP1a), CCL3 (gene 6348); test: BSK_IMphg_MIP1a: BioMAP Diversity Plus: IMphg Assay for Macrophage Inflammatory Protein-1 Alpha (MIP1a) Biomarker Activity (AID 2284255); conditions: primary human endothelial cells with macrophages
Summary of the method: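 MIP-1a protein levels were quantified by ELISA after 24 h treatment of human endothelial cell–macrophage co-cultures, compared with DMSO. Parallel cultures were fixed with TCA and stained with 0.1% SRB to gauge overt cytotoxicity.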

CD69, CD69 (gene 969) = test: BSK_IMphg_CD69: BioMAP Diversity Plus: IMphg Assay for CD69 Biomarker Activity (AID 2284257); conditions: primary human endothelial cells with macrophages
Summary of the method: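 Readout is ELISA for CD69 in primary human venular endothelial cell/macrophage co-culture, taken at 24 h post-dosing. SRB staining of parallel cultures gauged overt cytotoxicity; signal increase versus DMSO defined activity.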

[4] = read-out: Eotaxin 3, CCL26 (gene 10344); test: BSK_BF4T_Eotaxin3: BioMAP Diversity Plus: BF4T Assay for Eotaxin 3 Biomarker Activity (AID 2284258); conditions: primary human bronchial epithelial cells with fibroblasts
Summary of the method: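 ELISA measurement of Eotaxin-3 after 24 h chemical exposure in a bronchial epithelial/dermal fibroblast co-culture, with DMSO as baseline. Parallel SRB staining (0.1% SRB after 10% TCA fixation, 560 nm) flagged overt cytotoxicity.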

[5] = read-out: Monocyte Chemoattractant Protein-1 (MCP1), CCL2 (gene 6347); test: BSK_BF4T_MCP1: BioMAP Diversity Plus: BF4T Assay for Monocyte Chemoattractant Protein-1 (MCP1) Biomarker Activity (AID 2284259); conditions: primary human bronchial epithelial cells with fibroblasts
Summary of the method: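 MCP-1 ELISA readout taken 24 h after dosing in the BF4T system (bronchial epithelial cells plus dermal fibroblasts). Parallel SRB total-protein staining flagged cytotoxicity; DMSO served as baseline, positive fitting direction.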

[6] = read-out: Intercellular Adhesion Molecule 1 (ICAM1), ICAM1 (gene 3383); test: BSK_BF4T_ICAM1: BioMAP Diversity Plus: BF4T Assay for Intercellular Adhesion Molecule 1 (ICAM1) Biomarker Activity (AID 2284260); conditions: primary human bronchial epithelial cells with fibroblasts
Description: BSK_BF4T is a cell-based, multiplexed-readout assay that uses bronchial epithelial cells and dermal fibroblasts, a human vascular primary cell, with measurements taken at 24 hours after chemical dosing in a microplate: 96-well plate.BSK_BF4T_ICAM1 is an assay component measured in the BSK_BF4T assay. It measures ICAM-1 antibody related to regulation of gene expression using ELISA technology.Data from the assay component BSK_BF4T_ICAM1 was analyzed at the endpoint, BSK_BF4T_ICAM1, in the positive analysis fitting direction relative to DMSO as the negative control and baseline of activity. Using a type of binding reporter, gain or loss-of-signal activity can be used to understand protein changes. […]
The levels of cell surface (or secreted, indicated by the prefix "s") biomarker endpoints were measured by ELISA. Overt cytotoxicity to cells in confluent adherent cultures (all systems other than the BT system) was assessed by measuring total protein levels using sulforhodamine B (SRB) staining in parallel cultures at the time of biomarker measurements, indicated as SRB endpoints. For proliferation assays for adherent cell types, individual cell types are cultured at sub-confluence and relative cell numbers quantified by SRB staining at time points optimized for each system (48 h: 3C and CASM3C systems; 72 h: BT and HDF3CGF systems; 96 h: SAg system). […] Plates were read after 6 h.

[7] = read-out: Interleukin-8 (IL8), CXCL8 (gene 3576); test: BSK_MyoF_IL8: BioMAP Diversity Plus: MyoF Assay for Interleukin-8 (IL8) Biomarker Activity (AID 2284261); conditions: primary human lung fibroblasts
Summary of the method: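 Lung fibroblasts (human primary) → chemical exposure → 24 h → IL-8 measured by ELISA. Signal increase scored versus DMSO control.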

CD90, THY1 (gene 7070) = test: BSK_BF4T_CD90: BioMAP Diversity Plus: BF4T Assay for CD90 Biomarker Activity (AID 2284262); conditions: primary human bronchial epithelial cells with fibroblasts
Summary of the method: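 CD90 levels by ELISA after 24 h treatment of human bronchial epithelial cell/dermal fibroblast cultures, analysed versus DMSO. Overt cytotoxicity checked in parallel cultures by sulforhodamine B staining.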

[8] = read-out: Plasminogen activator inhibitor-1 (PAI1), SERPINE1 (gene 5054); test: BSK_MyoF_PAI1: BioMAP Diversity Plus: MyoF Assay for Plasminogen activator inhibitor-1 (PAI1) Biomarker Activity (AID 2284256); conditions: primary human lung fibroblasts;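 for outcome: PAI-1 protein level measured by ELISA in fibroblast cultures; PAI-1 read 24 h after compound addition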
Summary of the method: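 MyoF lung fibroblasts, human primary; compound 24 h; PAI-1 ELISA; positive-direction fit vs DMSO baseline; parallel SRB total-protein staining for cytotoxicity.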

Which outcome [1] does the source give for `O=C(O)C(F)(F)C(F)(F)C(F)(F)C(F)(F)C(=O)O` here?
The outcome was “inactive”.

And the outcome [2]?
Its outcome is “inactive”.

And the outcome [3]?
Its outcome is “inactive”.

What about the outcome (CD69, CD69 (gene 969)) of the same compound?
Its outcome is “inactive”.

What about the outcome [4] of the same compound?
Its outcome is “inactive”.

What about the outcome [5] of the same compound?
The outcome was “inactive”.

And the outcome [6]?
The outcome was “inactive”.

What about the outcome [7] of the same compound?
The outcome was “inactive”.

What about the outcome (CD90, THY1 (gene 7070)) of the same compound?
Its outcome is “inactive”.

With `C=CC(=O)NCOCCCC` as the compound, how does the outcome [7] read?
Its outcome is “inactive”.

Which outcome [7] does the source give for `CCC1(C)C(=O)N(Cl)C(=O)N1Cl` (stereo not given) here?
The outcome was “inactive”.

For `CCCC(C)C(=O)OCC` (stereo not given), which outcome [2] is on record?
Its outcome is “inactive”.

With `CC(CCC(=O)O)(c1ccc(O)cc1)c1ccc(O)cc1` as the compound, how does the outcome [2] read?
The outcome was “inactive”.

For `Nc1nc(N)nc(-c2ccccc2)n1`, which outcome [2] is on record?
Its outcome is “inactive”.

Which outcome [7] does the source give for `CCCCCCCO` here?
Its outcome is “inactive”.

`Clc1cc(Cl)c(Cl)c(Cl)c1Cl` was tested. Which AC50 [8] did it give?
Its AC50 is 31.9 µM (active).

What about the outcome [7] of the same compound?
The outcome was “inactive”.

`CC=C(C)C=CC=C(C)C` was tested. Which AC50 [8] did it give?
Its AC50 is 0.016 µM (active).

And the outcome [7]?
Its outcome is “inactive”.

Which outcome [2] does the source give for `CCCCCCCCCCCC(=O)N(C)CC(=O)O` here?
Its outcome is “inactive”.

For `CCCCCCCCC(CO)CCCCCC` (stereo not given), which outcome [8] is on record?
The outcome was “inactive”.

What about the outcome [7] of the same compound?
Its outcome is “inactive”.

With `CCOC(=O)C1=NN(c2ccc(Cl)cc2Cl)C(C)(C(=O)OCC)C1` (stereo not given) as the compound, how does the outcome [7] read?
Its outcome is “inactive”.

How did the outcome [8] turn out when `Cc1c(O)cccc1O` was run?
Its outcome is “inactive”.

What about the outcome [7] of the same compound?
Its outcome is “inactive”.

For `CC(C)C(=O)OCCc1ccccc1`, which outcome [2] is on record?
The outcome was “inactive”.

`C[N+](C)(C)CCCNS(=O)(=O)C(F)(F)C(F)(F)C(F)(F)C(F)(F)C(F)(F)C(F)(F)C(F)(F)C(F)(F)F` was tested. Which outcome [1] did it give?
The outcome was “inactive”.

What about the outcome [2] of the same compound?
Its outcome is “inactive”.

What about the AC50 [3] of the same compound?
The AC50 was 50.5 µM (active) and 56.9 µM (active).

And the AC50 (CD69, CD69 (gene 969))?
The AC50 was 8.01 µM (active).

And the outcome (CD69, CD69 (gene 969))?
The outcome was “inactive”.

What about the outcome [4] of the same compound?
Its outcome is “inactive”.

What about the outcome [5] of the same compound?
Its outcome is “inactive”.

What about the outcome [6] of the same compound?
The outcome was “inactive”.

What about the outcome [7] of the same compound?
Its outcome is “inactive”.

What about the outcome (CD90, THY1 (gene 7070)) of the same compound?
Its outcome is “inactive”.

With `CC1=CC=C(C(C)C)CC1` as the compound, how does the outcome [8] read?
Its outcome is “inactive”.

What about the outcome [7] of the same compound?
The outcome was “inactive”.

With `c1ccc(Nc2cccc3ccccc23)cc1` as the compound, how does the AC50 [2] read?
The AC50 was 31.6 µM (active) and 29.4 µM (active).

Which outcome [7] does the source give for `C=CC(=O)OCC(C)OCC(C)OCC(C)OC(=O)C=C` (stereo not given) here?
Its outcome is “inactive”.

How did the outcome [7] turn out when `Fc1ccc(Br)cc1` was run?
The outcome was “inactive”.

Which outcome [2] does the source give for `Oc1ccccc1Cc1ccccc1O` here?
The outcome was “inactive”.

`CCNc1nc(NC(C)(C)C)nc(OC)n1` was tested. Which outcome [8] did it give?
The outcome was “inactive”.

What about the outcome [7] of the same compound?
Its outcome is “inactive”.

Which outcome [7] does the source give for `Oc1c(Cl)cc(Cl)c(Cl)c1Cl` here?
The outcome was “inactive”.

With `COc1ccc(C(=O)c2ccccc2)c(O)c1` as the compound, how does the outcome [8] read?
The outcome was “inactive”.

What about the outcome [7] of the same compound?
The outcome was “inactive”.

Which results are given for `CC=C(C)C(C)=O`?
outcome [8]: inactive; outcome [7]: inactive

With `Oc1ccc(/C=C/c2cc(O)cc(O)c2)cc1` as the compound, how does the outcome [7] read?
Its outcome is “inactive”.

How did the outcome [8] turn out when `CC(c1cc(C(C)(C)C)cc(C(C)(C)C)c1O)c1cc(C(C)(C)C)cc(C(C)(C)C)c1O` was run?
Its outcome is “inactive”.

And the outcome [7]?
The outcome was “inactive”.

How did the outcome [7] turn out when `CC(Cl)COP(=O)(OCC(C)Cl)OCC(C)Cl` (stereo not given) was run?
The outcome was “inactive”.

Which AC50 [8] does the source give for `C=CC(=O)OCCCCCCOC(=O)C=C` here?
The AC50 was 34.6 µM (active).

What about the outcome [7] of the same compound?
The outcome was “inactive”.
